GC-A act = GC-A (human) enzyme activation | HEK293 GC-A cells, cGMP TR-FRET, EC30 ANP; 0% at EC30 ANP, 100% saturating ANP | 0.14% of 370,000 active | activation, % at 10 µM | P16066; in the data active means activation above about 40%
Target sequence (P16066 whole entry, looked up): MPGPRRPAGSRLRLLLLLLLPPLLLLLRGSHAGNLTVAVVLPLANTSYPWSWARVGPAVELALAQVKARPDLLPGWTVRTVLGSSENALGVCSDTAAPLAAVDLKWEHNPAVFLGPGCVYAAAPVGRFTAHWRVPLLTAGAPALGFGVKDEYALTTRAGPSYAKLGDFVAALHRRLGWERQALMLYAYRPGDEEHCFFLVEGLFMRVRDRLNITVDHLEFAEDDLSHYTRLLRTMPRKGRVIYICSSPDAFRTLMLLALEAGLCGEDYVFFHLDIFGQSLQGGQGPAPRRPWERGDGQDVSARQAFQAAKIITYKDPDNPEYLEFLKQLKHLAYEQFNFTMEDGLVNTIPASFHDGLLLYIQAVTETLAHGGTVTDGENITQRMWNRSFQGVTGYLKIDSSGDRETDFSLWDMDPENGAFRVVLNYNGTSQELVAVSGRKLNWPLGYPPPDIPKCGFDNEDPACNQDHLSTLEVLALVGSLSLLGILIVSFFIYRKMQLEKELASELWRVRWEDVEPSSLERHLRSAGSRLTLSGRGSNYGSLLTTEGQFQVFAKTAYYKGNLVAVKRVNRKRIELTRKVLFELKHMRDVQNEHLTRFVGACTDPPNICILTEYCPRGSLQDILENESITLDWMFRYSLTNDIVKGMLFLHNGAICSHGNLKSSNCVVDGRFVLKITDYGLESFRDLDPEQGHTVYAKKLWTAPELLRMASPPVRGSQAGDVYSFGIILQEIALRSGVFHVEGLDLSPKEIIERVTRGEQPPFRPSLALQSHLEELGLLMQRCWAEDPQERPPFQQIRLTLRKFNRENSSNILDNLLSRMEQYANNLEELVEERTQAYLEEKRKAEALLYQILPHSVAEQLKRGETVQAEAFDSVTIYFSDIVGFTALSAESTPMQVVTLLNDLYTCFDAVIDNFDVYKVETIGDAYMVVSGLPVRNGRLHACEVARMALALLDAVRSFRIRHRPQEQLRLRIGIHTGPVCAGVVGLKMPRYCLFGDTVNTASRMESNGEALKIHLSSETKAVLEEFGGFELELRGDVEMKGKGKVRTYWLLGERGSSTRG
Exocytosis inh = blocks lytic granule exocytosis | 0.66% of 360,000 active | inhibition, % at 10 µM | TALL-104 LAMP-1 surface exposure, flow cytometry; cells stimulated with thapsigargin and PMA | AID 651702;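 active means inhibition above about 55%, limit read from the data; inconclusive means no clear call, values can overlap the other calls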
NPR2 activator = GC-B (human) receptor activation; AID 1920062; activation, % at 10 µM; 0.11% of 370,000 active; HEK293-GC-B cells, CNP EC30, cGMP TR-FRET; 0% at EC30 CNP, 100% saturating CNP;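 active means activation at 10 µM reaching about 35% in either raw or pattern-adjusted values, limit read from the data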
Myeloid diff 2 = myeloid differentiation induction; ER-HoxA9 myeloid progenitors, lysozyme-GFP differentiation, flow cytometry; calls only at 10 µM; 1% of 360,000 active; AID 624256;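 active means normalized GFP-positive differentiation at or above the plate's own cutoff, the solvent-only control mean plus 3 SD; inconclusive means no clear call, values can overlap the other calls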;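 further: cells exposed to compound for four days before flow analysis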
Myeloid diff = compounds promoting myeloid differentiation; ER-HoxA9 myeloid progenitors, GFP/Mac1 double-positive flow; shares compounds with Myeloid diff 2; 2% of 2,300 active; calls only;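 active means share of green or green-and-red cells above 9 and 9% in run 1 or 4 and 3% in run 2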
GFP autofluor = compound fluorescence in myeloid differentiation counter-screen; ER-HoxA9 myeloid progenitors, no estrogen, GFP autofluorescence flow cytometry; vehicle wells 0%, positive control 100%; shares compounds with Myeloid diff 2; 7.4% of 2,300 active; fluorescence response, % (no concentration beside the values);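 active means over 5% cells positive for green fluorescent reporter, or over 2% positive for both it and APC stain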;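 further: range taken on the double positive population between DMSO and positive control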
Granule exo CP1 = blocks lytic granule exocytosis; shares compounds with Exocytosis inh; TALL-104 cells, LAMP-1 externalization, flow cytometry; stimulated with PMA plus thapsigargin; inhibition, % at 10 µM; 11% of 1,500 active; in the data active means inhibition above about 60%;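 further: 0% = stimulated vehicle wells and 100% = unstimulated wells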
* marks the source's active call; other numbers are inactive results; i = inactive; ? = inconclusive; nt = no result shown; + = active, no number. Compounds with a hit are over-represented: about 1.8% of the library has one in this group of screens.

SMILES	GC-A act	Exocytosis inh	NPR2 activator	Myeloid diff 2	Myeloid diff	GFP autofluor	others
CCOCCCNC(=S)N1CCCN(c2nc3cc(C)ccc3cc2C#N)CC1	-6.5	0.6	1.1	i	nt	nt
CC(C)n1cc(C#N)c(N)n1	2.7	0.2	3.0	i	nt	nt
COC(=O)c1sc2ccccc2c1-n1cccc1C(=O)C(=O)Nc1ccccc1	-4.1	-0.5	1.0	i	i	0.0
CC1CN(c2nc3ccccc3nc2SCC(=O)N2CCN(S(=O)(=O)c3ccccc3)CC2)CC(C)O1 (stereo not given)	1.9	nt	7.0	nt	nt	nt
C1CCC2(CC1)C1=C(CCCC1)Nc1nnnn12	1.3	-1.2	-0.2	+	i	0.3
CC(=O)N1C[C@@H](CO)[C@@H](N(C)C(=O)C(C)(C)C)C[C@H]1c1ccccc1	3.9	-3.2	-5.1	i	nt	nt
O=C1S/C(=C\c2ccc(N3CCOCC3)o2)C(=O)N1c1ccccc1	28.6	67.7*	9.6	+	i	9.6*	Granule exo CP1=18.5
CCOC(=O)c1c(C)[nH]c(C(=O)COC(=O)/C=C/c2ccc(O)c(OC)c2)c1C	3.5	-4.9	6.5	i	i	0.0
CC(C)CNC(=O)c1ccccc1SCC(=O)NC12CC3CC(CC(C3)C1)C2	2.0	0.0	1.4	+	i	3.8
CCOC(=O)[C@]12CCCC=C1N(CCCOC)C(=O)[C@@H]2CC(=O)NCCCCc1ccccc1	2.1	nt	3.7	nt	nt	nt
Cc1ccc(S(=O)(=O)N2C[C@@H]3CCCC[C@@H]3[C@@H](C)[C@H]2c2cn(Cc3ccccc3)c3ncccc23)cc1	1.1	0.9	5.8	i	i	0.0
Cc1ccc2c(CN(C)Cc3ccc(Cl)cc3)cc(=O)oc2c1	-5.7	30.3	-2.3	i	nt	nt
Cc1cc(C)n2nc(C(=O)OCC(=O)Nc3ccc(C)c(F)c3)nc2n1	-4.4	-3.3	-1.6	i	i	0.3
Cc1ccccc1NS(=O)(=O)c1ccc(OCC(=O)N2CCCCC2)cc1	-0.1	5.0	-1.3	+	i	0.0
COc1ccc(CCNC(=O)C23CN(Cc4ccccc4)CC2C(c2ccc([N+](=O)[O-])cc2)=NO3)cc1 (stereo not given)	-2.5	60.4*	-3.6	i	nt	nt	Granule exo CP1=-12.3
CC1(C)CC(=O)C/C(=N\NC(=O)Cc2ccccc2)C1	0.9	2.5	1.4	i	nt	nt
N#CCSc1ccccc1NC(=O)COC(=O)CCNC(=O)c1ccc([N+](=O)[O-])cc1	-0.3	11.3	-2.5	+	i	41.1*
O=C1NCCN1c1ccc(CN2CCN(C3CCCCC3)C(CCO)C2)cc1 (stereo not given)	-1.5	8.0	-2.0	i	i	0.0
FC(F)(F)c1cccc(NC(=S)N(CCCN2CCCC2)Cc2cccn2Cc2ccc(Cl)cc2)c1	-21.8	68.3*	-12.6	+	i	41.2*	Granule exo CP1=21.9
COc1ccc2cc(CN(CC3CCCO3)S(=O)(=O)c3ccccc3)c(=O)[nH]c2c1 (stereo not given)	0.6	2.3	-2.2	+	i	0.0
CC(C)N1CCC(C)(C(=O)Nc2cc(-c3ccccc3)nn2C)C1 (stereo not given)	1.5	1.2	0.1	i	nt	nt
Cc1cn(-c2cc(NC(=O)c3ccc(C)c(Nc4nccc(-c5cccnc5)n4)c3)cc(C(F)(F)F)c2)cn1	13.6	nt	22.3	nt	nt	nt
COC(=O)[C@H](Cc1ccccc1)NC(=O)/C=C/[C@H]1O[C@@H](n2ccc(=O)[nH]c2=O)[C@H](O)[C@@H]1O	2.6	2.3	12.7	i	nt	nt
Nc1ccn(C2CSC(CO)O2)c(=O)n1 (stereo not given)	-0.6	-5.8	-0.9	i	nt	nt
O=C(Nc1ccccc1N1CCCCC1)c1cccc(OC(F)F)c1	-5.4	99.2*	1.7	i	nt	nt	Granule exo CP1=-13.6
SMILES	GC-A act	Exocytosis inh	NPR2 activator	Myeloid diff 2	Myeloid diff	GFP autofluor	others
CCOC(=O)Nc1nc(C)c(C(=O)c2ccc(Cl)cc2)s1	-2.6	-1.0	-4.7	i	i	0.0
CCCCN1CCN(C(=O)C2CCN(S(=O)(=O)c3ccc4[nH]c(=O)oc4c3)CC2)CC1	-0.5	nt	4.3	nt	nt	nt
CCOc1ccc(NCc2cc3c(C(C)(C)C)nn(-c4ccccc4)c3[nH]c2=O)cc1	4.6	15.2	1.1	i	nt	nt
COc1ccccc1CNC(=O)C1CCCN(S(=O)(=O)c2ccc3c(c2)C(C)(C)C(=O)N3C)C1 (stereo not given)	-3.0	2.4	4.9	i	i	0.0
O=C(C[C@@H]1CC[C@H](NC(=O)c2ccc3c(c2)OCO3)[C@@H](CO)O1)NCc1ccc(F)cc1	1.5	-3.3	3.1	i	nt	nt
COc1ccc(C(=O)N2CCc3ccccc3C2)cc1S(=O)(=O)N1CCCC1	0.1	5.8	-0.1	i	nt	nt
COc1ccc(CNCC#Cc2cccnc2)c(OC)c1	-1.7	nt	1.8	nt	nt	nt
CCS(=O)(=O)c1nc(S(=O)(=O)c2ccc(Cl)cc2)c(N2CCC3(CC2)OCCO3)s1	3.5	1.2	-10.5	i	+	0.0
O=[N+]([O-])c1ccc(Nc2ccccc2O)c2nonc12	-4.1	-7.2	-4.9	+	i	2.3
O=C(CN1C(=O)C(=O)c2ccccc21)c1ccc(Cl)cc1	-10.3	62.6*	-17.8	i	nt	nt	Granule exo CP1=-11.9
O=S(=O)(N/N=C\C=C\c1ccccc1)c1ccc(Cl)cc1	-1.0	4.5	6.1	i	i	0.3
CC(C)(C)c1nc(CN2CCCCC2)cc(CN2CCCCC2)c1O	-0.5	-1.7	-2.5	+	i	0.0
COc1ccc(-c2cc(C3CCN(C(=O)OC(C)(C)C)CC3)[nH]n2)cc1	-2.9	1.7	-0.9	i	nt	nt
Cc1cccc(C)c1-n1c(C)nn(-c2ncc(C(F)(F)F)cc2Cl)c1=O	-3.2	-5.9	0.7	i	i	0.2
CC(=O)c1sc(NC(=O)CCS(=O)(=O)c2ccc(C)cc2)nc1C	0.8	3.7	4.2	i	i	0.0
CC(=O)Nc1ccc(NC(=S)NC(=O)/C=C/c2ccco2)cc1	-6.4	-0.4	-1.3	i	nt	nt
COc1cc(OC)c(CN2CCC(Cc3ccccc3)CC2)cc1Br	-22.7	0.1	-4.9	i	nt	nt
Cc1ccc2oc(=O)n(CCCOc3ccccc3C)c2c1	-8.1	1.1	7.3	i	nt	nt
CC(=O)Cc1cc(=O)c2c(C)cc(O)c(C3OC(CO)C(O)C(O)C3O)c2o1 (stereo not given)	5.7	-3.7	1.1	i	i	0.0
Cc1cccn2cc(COc3ccc(-c4ccccc4)cc3)nc12	0.5	3.2	-2.1	+	+	0.6
CCOc1ccc(S(=O)(=O)Nc2ccccc2C(=O)N(C)C2CCN(C)CC2)cc1	2.4	-2.9	3.2	i	i	0.0
N#Cc1ccc(-c2csc(NC(=O)/C=C/c3cccs3)n2)cc1	11.9	3.4	-0.1	+	i	0.0
Cc1ccc(Cc2c[nH]c(=S)s2)cc1	0.2	0.8	-0.2	+	i	0.5
COc1ccccc1CCNC(=O)CSc1nc(-c2ccco2)cc(C(F)(F)F)n1	-25.2	15.4	-24.0	i	nt	nt
